Among the data in PubChem BioAssay (Tox21) are Potency values, retold here.

The structures appear in SMILES notation. Results filed as inconclusive are left out. Active and inactive are the calls of the source. Unless noted, calls come from the whole dose curve; as a rule, active = well fitted curve in the direction sought with a large enough effect in the repeat runs; inconclusive = weak or mixed curves; inactive = no such curve, though single readings can be large; an effect the other way counts as inactive or inconclusive. Non-standard residues stand in square brackets, D forms with d. Residues, ends and D or L forms follow the SMILES beside them. pGlu = O=C1CC[C@@H](C(=O)O)N1; Thz = O=C(O)[C@@H]1CSCN1

Test [1] can be described thus: qHTS assay for small molecule agonists of the p53 signaling pathway (AID 651631; calls by dose curve; note: nearly all actives have a fitted effect of over 15% in size; note: potency is the fitted concentration of half-maximal effect). The method, boiled down:
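HCT-116 cells carrying a beta-lactamase reporter under p53 response elements were dosed with compound for 16 h at 37 °C. LiveBLAzer B/G FRET substrate was then added for 2 h at room temperature, and fluorescence intensity was read to detect pathway agonism.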
(In general: In qHTS, concentration-response curves come from the screen itself.)

Test [2] is described as follows: qHTS assay for small molecules that induce genotoxicity in human embryonic kidney cells expressing luciferase-tagged ATAD5 (AID 651632). Note: nearly all actives have a fitted effect of over 15% in size. In a few lines: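 DMSO vehicle served as the control. HEK293T reporter cells, 16 hr at 37C, then 30 min Amplite at room temperature; ATAD5 induction is measured as luciferase activity.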
A short description of test [3]: qHTS assay for small molecule agonists of the p53 signaling pathway - cell viability (AID 651633; calls by dose curve;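 note: p53RE-bla HCT reporter cells with a stable beta-lactamase p53 reporter; series mostly up to about 83 µM; nearly all actives have a fitted effect of over 30% in size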). The method, boiled down: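 Viability counter-read: CellTiter-Glo luminescence (30 min, room temperature) in the same p53RE-bla plates. These plates had been exposed to compounds for 16 h at 37 C.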
A short description of test [4]: qHTS assay for small molecules that induce genotoxicity in human embryonic kidney cells expressing luciferase-tagged ATAD5 - cell viability (AID 651634; calls by dose curve; note: nearly all actives have a fitted effect of over 25% in size). In a few lines:
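Here HEK293T cells with the ATAD5 luciferase reporter are incubated with test compounds for 15.5 hr, and cytotoxicity is then gauged by measuring protease activity in live cells using fluorescence.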

The nature of test [5]: qHTS assay for small molecule disruptors of the mitochondrial membrane potential - cell viability (AID 720634; calls by dose curve;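 note: human HepG2 liver cancer cells; series mostly up to about 83 µM; nearly all actives have a fitted effect of over 20% in size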). In a few lines:
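Viability of HepG2 cells is scored from ATP content by luminescence; cells are exposed to compound for 1 hr at 37 C and 5% CO2, then dosed with m-MPI dye before the CellTiter-Glo reagent.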

A short description of test [6]: qHTS assay for small molecule disruptors of the mitochondrial membrane potential (AID 720635). Note: potency is the fitted concentration of half-maximal effect. The method, boiled down: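 Mitochondrial membrane potential tracked with Mito-MPS dye, red aggregates (ex 540/em 590 nm) against green monomers (ex 490/em 535 nm). Compound treatment 1 hr at 37C, dye 30 min in HepG2.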
The nature of test [7]: qHTS assay to test for compound auto fluorescence at 590 nm (red) in HepG2 cells (AID 720674). In a few lines: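 1 hr compound incubation on HepG2 cells, 37 C, 5% CO2; plate read ex 540 nm / em 590 nm; intensities reported as Rose Bengal sodium equivalents.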
Test [8] in a line: qHTS assay to test for compound auto fluorescence at 535 nm (green) in HepG2 cells (AID 720675).
A short description of test [9]: qHTS assay to test for compound auto fluorescence at 460 nm (blue) in HEK293 cells (AID 720678). The method, boiled down:
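Measured: blue fluorescence (Ex 405/Em 460 nm) of compound-treated HEK293 cells, incubated overnight at 37C with 5% CO2 and scaled to triamterene equivalents.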

A short description of test [10]: qHTS assay to test for compound auto fluorescence at 590 nm (red) in HEK293 cells (AID 720679). The method, boiled down:
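Using HEK293 cells at 2,000 per well, the screen added 23 nL of each compound after cell attachment and incubated overnight (37C, 5% CO2). The plate reader then captured red-label fluorescence, Ex/Em 540/590nm.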

`CCOC(=O)Cc1cccc(-c2cc(CCCCCCc3ccc(O[C@H]4O[C@H](COC(C)=O)[C@@H](OC(C)=O)[C@H](OC(C)=O)[C@@H]4OC(C)=O)c(-c4cccc(CC(=O)OCC)c4)c3)ccc2O[C@H]2O[C@H](COC(C)=O)[C@@H](OC(C)=O)[C@H](OC(C)=O)[C@@H]2OC(C)=O)c1`: the Potency entry in test [1], in test [2], in [3], in test [4], in [5] and in test [6] was “inactive” throughout. In addition, the Potency entry in test [7], in [8], in [9] and in test [10] was “inactive” each time.

Take `CC1CC(OC(=O)C(O)c2ccccc2)CC(C)(C)C1` (configuration not stated): the Potency result in [1], in test [2], in test [3], in test [4], in test [5] and in test [7] was “inactive” each time. The Potency result in test [8], in test [9] and in test [10] was “inactive” throughout. For the same molecule, the Potency in test [6] is 13.3 µM (active).

For the molecule `CNC[C@@H]1CC[C@@H](N)[C@@H](O[C@H]2[C@H](O)[C@@H](O[C@H]3OC[C@](C)(O)[C@H](NC)[C@H]3O)[C@H](N)C[C@@H]2N)O1`, the Potency result in test [1], in [2], in [3], in test [4], in test [5] and in [6] was “inactive” throughout. In addition, the Potency entry in test [7], in test [8], in test [9] and in test [10] was “inactive” in each case.

On to `CCOC(=O)CN[C@@H](C(=O)N1CC[C@H]1C(=O)NCc1ccc(/C(N)=N/O)cc1)C1CCCCC1`, for which the Potency entry in test [1], in [2], in [3], in test [4], in [5] and in [6] was “inactive” throughout. For the same molecule, the Potency result in test [7], in [8], in test [9] and in test [10] was “inactive” each time.

Turning to `O=P(O)(O)OC(CO)CO`, the Potency entry in test [1], in test [2], in test [3], in test [4], in test [5] and in [6] was “inactive” throughout. Besides, the Potency result in test [7], in [8], in test [9] and in test [10] was “inactive” each time.

For the molecule `O=C(CCCN1CCC(C(=O)c2ccc(F)cc2)CC1)c1ccc(F)cc1`, the Potency entry in test [1], in test [2], in [3], in [4], in test [5] and in test [6] was “inactive” in each case. In addition, the Potency entry in test [7], in [8], in test [9] and in test [10] was “inactive” in each case.

For the molecule `CC(C)(C)CC(=O)OCC(=O)[C@@]12OC(C)(C)O[C@@H]1C[C@H]1[C@@H]3CCC4=CC(=O)C=C[C@]4(C)[C@@]3(F)[C@@H](O)C[C@@]12C`, the Potency result in [1], in test [2], in test [3], in test [4], in test [5] and in [7] was “inactive” each time. Further, the Potency result in test [8], in [9] and in test [10] was “inactive” throughout. Besides, the Potency in [6] is 13.3 µM (active).

Regarding `CCC(C)(C)OC(=O)N[C@@H](Cc1c[nH]c2ccccc12)C(=O)N[C@@H](CCSC)C(=O)N[C@@H](CC(=O)O)C(=O)N[C@@H](Cc1ccccc1)C(N)=O`, the Potency entry in [1], in [2], in test [3], in test [4], in [5] and in test [6] was “inactive” each time. Also, the Potency entry in test [9] and in test [10] was “inactive” each time.

Turning to `CC(=O)Oc1cccc(C(=O)O)c1OC(C)=O`, the Potency entry in test [1], in test [2], in [3], in test [4], in test [5] and in test [7] was “inactive” each time. Further, the Potency entry in test [8], in test [9] and in test [10] was “inactive” in each case.

In the case of `Cc1ncc(C[n+]2csc(CCOP(=O)(O)OP(=O)(O)O)c2C)c(N)n1`, the Potency result in [1], in [2], in test [3], in test [4], in [5] and in test [7] was “inactive” throughout. For the same molecule, the Potency entry in [8], in test [9] and in [10] was “inactive” in each case.

In the case of `C/C=C(/CC[C@@H](C)[C@H]1CC[C@H]2C3=CC[C@H]4[C@H](C)[C@@H](O)CC[C@]4(C)[C@H]3CC[C@]12C)C(C)C`, the Potency entry in [1], in test [2], in test [3], in test [4], in [5] and in [7] was “inactive” throughout. Moreover, the Potency entry in test [8], in test [9] and in [10] was “inactive” in each case.

As for `COc1cc2[nH]c(C)c(CCN3CCN(c4ccccc4)CC3)c2cc1OC`, the Potency result in [1], in test [2], in test [3], in test [4], in test [5] and in test [7] was “inactive” in each case. Moreover, the Potency result in [8], in [9] and in test [10] was “inactive” in each case.

As to `O=C1CC[C@@H](C(=O)N2CSC[C@H]2C(=O)O)N1` ([pGlu]-[Thz]-OH), the Potency result in test [1], in test [2], in [3], in [4], in test [5] and in [7] was “inactive” each time. Further, the Potency result in [8], in test [9] and in test [10] was “inactive” each time.

As to `CCCN(CC)C(CC)C(=O)Nc1c(C)cccc1C` (configuration not stated), the Potency entry in test [1], in test [2], in test [3], in test [4], in test [5] and in test [7] was “inactive” throughout. Further, the Potency entry in [8], in [9] and in test [10] was “inactive” throughout.

On to `COc1ccc(CCNC[C@H](O)c2ccc(O)cc2)cc1OC`, for which the Potency result in [1], in test [2], in test [3], in test [4], in [5] and in test [7] was “inactive” in each case. Moreover, the Potency result in test [8], in [9] and in [10] was “inactive” throughout.

For the molecule `CN(CC(=O)N1CCOCC1)Cc1c(Cl)cccc1NC(=O)c1ccccc1`, the Potency result in [1], in test [2], in test [3], in [4], in [5] and in test [7] was “inactive” throughout. Also, the Potency entry in [8], in test [9] and in test [10] was “inactive” throughout.

For the molecule `NCCCC[C@H](N)C(=O)O`, the Potency result in [1], in [2], in test [3], in test [4], in test [5] and in [7] was “inactive” in each case. Further, the Potency entry in [8], in test [9] and in [10] was “inactive” throughout.

Regarding `N#Cc1ccc2c(c1)N(CCCN1CCC(O)CC1)c1ccccc1S2`, the Potency in [1] is 26.6 µM (active). Besides, the Potency result in test [2], in [3], in test [4], in test [5], in test [7] and in [8] was “inactive” each time. Further, the Potency result in test [9] and in test [10] was “inactive” in each case.

On to `CC(C)Cc1ccc([C@@H](C)C(=O)NS(C)(=O)=O)cc1`, for which the Potency entry in test [1], in [2], in test [3], in test [4], in test [5] and in [7] was “inactive” throughout. Also, the Potency entry in test [8], in test [9] and in test [10] was “inactive” in each case.
